Assay results taken from PubChem BioAssay AID2732 (Emory University Molecular Libraries Screening Center, 2010).
Out of some 220,000 compounds screened, about 8,200 (3.7%) were called active. This is one part of a sample in which actives are shown more often than they occur.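 The calls were made as follows: active = compounds that reduced the stress-induced luciferase reporter signal by more than about 70% of percent inhibition (limit read from the data); inactive = the rest.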

assay: blockers of ER-stress CHOP reporter expression – cell-based, unfolded protein response, luciferase reporter, primary screen (AID 2732); details: CHO-K1 CHOP-promoter luciferase, tunicamycin-induced, 15-18 h; at 10 µM; active compounds read high;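 also: 0% = tunicamycin plus vehicle and 100% = wells without tunicamycin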

inhibition, inactive:
COc1ccc(/C=C2\SC(=N)N(c3ccc(F)cc3)C2=O)cc1 38.3%
Cc1ccc(-c2nn(-c3ccccc3)cc2/C=N/NC(=O)c2ccc3c(c2)OCO3)cc1 22.2%
O=S(=O)(c1ccc(Cl)cc1)N1CCCN(c2ccc(C(F)(F)F)cn2)CC1 21.2%
CCOc1ccc(C2c3[nH]c4ccccc4c3CCN2Cc2cccn2-c2ncccn2)cc1 (configuration not stated) -20%
Cc1nc2cc3c(cc2s1)OCO3 14%
Cc1ccc(S(=O)(=O)NNC(=O)Nc2cccc3ccccc23)cc1 36.5%
Cc1ccc(S(=O)(=O)N2CCN(C(=O)c3cccs3)CC2)cc1 18.5%
CC(C)(C)c1ccc(NC(=O)COC(=O)CCc2nc3ccccc3c(=O)[nH]2)cc1 20%
CCN(CC)S(=O)(=O)c1ccc2nc(CSc3nnnn3-c3ccc(O)cc3)[nH]c2c1 29.3%
Nc1nnn(CC(=O)N/N=C/c2ccc(O)cc2)n1 -8.23%
Cn1c(=O)c2c(nc(OCc3cccnc3)n2Cc2ccccc2)n(C)c1=O 7.91%
Cc1ccc(-c2csc(NNC(=O)c3ccccc3)n2)cc1 21.4%
Cc1cccc(NC(=O)c2sc(-c3ccccc3)nc2-c2ccc([N+](=O)[O-])cc2)c1 31.6%
Cc1csc(/N=C/N(C)C)c1C#N 11.2%
CCOC(=O)C1C(c2ccc(OC)c(OC)c2)c2c([nH][nH]c2=O)CC1(C)O (configuration not stated) 3.71%
CN(C)c1cc(-c2ccc(F)cc2)oc(=O)c1Cl 12.7%
COC(=O)CSc1ncnc2c1cnn2-c1ccc(C)cc1C -4.08%
Cc1ccc(Oc2nc(-c3ccccn3)nc3ccccc23)cc1 -40.5%
O=C(OCC(=O)c1cccs1)C1=COCCO1 17.6%
COc1ccc(CNC(=O)CCC(=O)Nc2nnc(C(C)C)s2)cc1 11.9%
CCOC(=O)c1sc(NC(=O)COc2ncnc3ccccc23)c(C(=O)OCC)c1C 43%
Cc1ccc(NC(=O)Nc2nnc(-c3ccncc3)s2)cc1 40.9%
CC(C)(C)N1CC(c2nc3ccccc3n2Cc2ccc(F)cc2)CC1=O (configuration not stated) -17.7%
CCOC(=O)Nc1ccc(NC(=O)OCC)cc1 26.9%
Cc1cc(C)nc(Nc2n[nH]c(-c3ccccc3N)n2)n1 -32.3%
COC(OC)c1ccnc(SCc2ccccc2Cl)n1 15.3%
CCOc1ccc(-n2cnc3c(=O)[nH]c(N)nc32)cc1 8.78%
CNC(=O)c1cccc2nc3ccccc3nc12 -2.58%
CC(=O)NC(Cc1ccccc1)C(=O)NC1CCN(c2ncccc2[N+](=O)[O-])CC1 (configuration not stated) 19.6%
CC(NC(=O)C(C)(C)C)C(c1cccs1)N1CCN(Cc2ccccc2)CC1 (configuration not stated) -20.7%
CCCCNC(=O)CCn1c(=S)[nH]c2cc3c(cc2c1=O)OCO3 55%
NC(=O)c1ccc(NC(=O)COC(=O)c2ccc([N+](=O)[O-])cc2)cc1 4.31%
O=C1[C@@H]2C(c3cccnc3)=NO[C@@H]2C(=O)N1c1ccc(Cl)cc1Cl 19.2%
O=C(CSCC(=O)Nc1cccc([N+](=O)[O-])c1)Nc1ccccc1 -4.34%
CCOC(=O)CSc1ccccn1 -0.03%
Cn1c(=O)c2c(-c3cccc(Br)c3)c(C#N)c(N)nc2n(C)c1=O 3.49%
O=C(CCn1c(=O)[nH]c2ccccc2c1=O)NCCCN1CCN(c2cccc(Cl)c2)CC1 -9.62%
O=C(O)CSCC(=O)Nc1cccc(C(F)(F)F)c1 -3.97%

inhibition, active:
Cc1ccc(-c2nnc(-c3ccc(NC(=O)c4cccs4)cc3)o2)cc1 89%
CCOc1ccc(Nc2nc(Cl)nc(N3CCN(c4ccc(OC)cc4)CC3)n2)cc1 72.4%
C[C@@H](NC(=O)OC(C)(C)C)c1nnc(S(=O)(=O)Cc2ccccc2)o1 86.2%
CCOC(=O)c1[nH]c2c(c1-c1ccccc1)C(=O)CC(c1ccc(Cl)cc1)C2 (configuration not stated) 80.8%
Cc1ccc(OCC(=O)Nc2nnc(-c3ccco3)s2)cc1 82.2%
FC(F)(F)c1cc(C(F)(F)F)c2ccc(N3CCN(c4ccccc4)CC3)nc2n1 96.8%
COc1ccc(CC(=O)Nc2ccc(-c3nnc(-c4ccc(C)cc4)o3)cc2)cc1 83.6%
CCc1ccccc1NC(=O)/C(=C/c1ccccc1)c1ccccc1 84.8%
Oc1c(CN2CCN(c3ccc(F)cc3)CC2)cc(Cl)c2cccnc12 92%
